# Experimental data as given in PubChem BioAssay (NCATS).
# “And” between values parts separate entries of the source, which are not always exact repeats. Identical values can stand only once. Records with an inconclusive call do not appear. Where a call stands in place of a potency, no number is given. Unmarked numbers belong to inactive results. The source made the active and inactive calls. Calls come from the whole dose curve; as a rule, active = well fitted curve in the direction sought with a large enough effect; inconclusive = small, poorly fitted or top-dose-only effect, or another doubt; inactive = no such curve, though single readings can be large; an effect the other way counts as inactive or inconclusive.
# Assays:
# [1] = qHTS Screen of the MIPE 4.0 Collection Against Ewings Sarcoma (TC32) (AID 1259256); note: nearly all actives have a fitted effect of over 45% in size
# Procedure, shortened: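 Viability screen: 48 h incubation at 37C, 95% humidity, 5% CO2 with serially titrated compound, followed by CellTiter-Glo readout.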
# [2] = P-glycoprotein substrates identified in KB-8-5-11 adenocarcinoma cell line, qHTS therapeutic library screen (AID 1346987); note: nearly all actives have a fitted effect of over 65% in size; for activity change, negative = cytotoxicity: series mostly up to about 44 µM
# Procedure, shortened: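 Compounds are pinned in dose-response onto KB-8-5-11 cells (500 cells/well, colchicine-free medium) and left 72 h at 37 degree C. CellTiter-Glo luminescence then yields AC50 values.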
# [3] = NS1 protein of Zika virus - qHTS assay to identify small molecule inhibitors in human HEK 293 cells (AID 1347053); note: nearly all actives have a fitted effect of over 55% in size; for activity change, negative = inhibition: series mostly up to about 46 µM
# Procedure, shortened: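 TR-FRET signal from two anti-ZIKV NS1 antibodies quantified NS1 in HEK 293 cells 24 h after MR766 infection at MOI = 0.5; compounds were added 1 h before virus. Uninfected cells and infected cells defined the NS1 normalization range.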
# [4] = qHTS of pediatric cancer cell lines to identify multiple opportunities for drug repurposing: Primary screen for TC32 cells (AID 1347089); note: nearly all actives have a fitted effect of over 60% in size
# Procedure, shortened: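 In the primary qHTS, MIPE compounds were tested at 11 concentrations (0.78 nM to 46 µM) and NPC compounds at 8 (0.59 nM to 46 µM) on TC32 cells for 48 h. CellTiter-Glo luminescence gave viability.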
# [5] = P-glycoprotein substrates identified in KB-3-1 adenocarcinoma cell line, qHTS therapeutic library screen (AID 1346986); note: nearly all actives have a fitted effect of over 60% in size;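 note: potency is for cytotoxicity meaning loss of cell viability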
# Procedure, shortened: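 In 1536-well format, 500 cells/well received pinned compound titrations and were incubated 72 h, 5% CO2. Viability was read by CellTiter-Glo; cytotoxic if AC50 < 10 uM and efficacy >50%.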
# [6] = qHTS of pediatric cancer cell lines to identify multiple opportunities for drug repurposing: Primary screen for DAOY cells (AID 1347090); note: nearly all actives have a fitted effect of over 55% in size; for activity change, negative = cytotoxic: series mostly up to about 46 µM
# Procedure, shortened: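 Viability measured as metabolically active cells via CellTiter-Glo luminescence following 48 hours of compound exposure, 11-point dilutions in confirmatory testing. 500-1,000 cells/well plated 5 hours before dosing; controls were DMSO and 2.3 µM bortezomib.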
# Potency is the fitted concentration of half-maximal effect.
smiles,measurement,setting,value
C=CC(=O)Nc1cc(NC(=O)c2ccc(C)c(NC(=O)c3ccno3)c2)cc(C(F)(F)F)c1,Potency,[1],23.5 µM (active)
same,Potency,[2],inactive
COC(=O)C1C2CC3c4[nH]c5cc(OC)ccc5c4CCN3CC2CC(OC(=O)c2cc(OC)c(OC)c(OC)c2)C1OC (centres undefined),Potency,[1],2.35 µM (active)
same,Potency,[2],inactive
same,Potency,[3],inactive
same,Potency,[4],inactive
COc1cc(C[C@@H](CO)[C@H](CO)Cc2ccc(O)c(OC)c2)ccc1O,Potency,[1],0.372 µM (active)
same,Potency,[2],inactive
same,Potency,[3],inactive
CCNC(=O)Nc1ccc(-c2nc3c(c(N4CCOC[C@H]4C)n2)CCN(C2COC2)C3)cc1,Potency,[1],0.935 µM (active)
same,Potency,[5],0.58 µM (active)
same,Potency,[2],1.84 µM (active)
same,Potency,[4],3.3 µM (active)
CCCCC(=O)O[C@]1(C(=O)CO)[C@@H](C)C[C@H]2[C@@H]3CCC4=CC(=O)C=C[C@]4(C)[C@@]3(F)[C@@H](O)C[C@@]21C,Potency,[1],inactive
same,Potency,[5],inactive
same,Potency,[2],inactive
same,Potency,[3],inactive
same,Potency,[6],inactive
CCNC(=O)c1cc2c(-c3cc(OCCN4CCCC4)c(Cl)cc3Cl)nc(N)nc2s1,Potency,[1],0.59 µM (active)
same,Potency,[2],5.26 µM (active)
same,Potency,[3],inactive
same,Potency,[4],3.7 µM (active)
N#Cc1ccc(COC[C@H]2O[C@@H](n3c(NCc4ccc(Cl)c(Cl)c4)nc4c(N)ncnc43)[C@@H](O)[C@@H]2O)cc1,Potency,[1],5.26 µM (active)
same,Potency,[2],inactive
Cc1cn([C@@H]2O[C@H](CO)[C@@H](O)[C@H]2F)c(=O)[nH]c1=O,Potency,[1],inactive
same,Potency,[5],inactive
same,Potency,[2],inactive
same,Potency,[3],inactive
same,Potency,[6],inactive
O=S(=O)(O)CCSSCCS(=O)(=O)O,Potency,[1],inactive
same,Potency,[2],inactive
same,Potency,[3],inactive
same,Potency,[4],inactive
CC[C@@]1([C@@H]2O[C@@H]([C@H]3O[C@@](O)(CO)[C@H](C)C[C@H]3C)C[C@H]2C)CC[C@H]([C@]2(C)CC[C@]3(C[C@H](O)[C@@H](C)[C@@H]([C@@H](C)[C@@H](OC)[C@H](C)C(=O)O)O3)O2)O1,Potency,[1],0.162 µM (active)
same,Potency,[2],0.911 µM (active)
same,Potency,[3],1.29 µM (active)
same,Potency,[4],1.61 µM (active)
CCCc1nc(C(C)(C)O)c(C(=O)O)n1Cc1ccc(-c2ccccc2-c2nn[nH]n2)cc1,Potency,[1],inactive
same,Potency,[2],inactive
same,Potency,[3],inactive
same,Potency,[4],inactive
CC(C)(C)[C@H](NC(=O)c1ccc(N)c(Cl)c1)C(=O)N1CCC[C@@H]1C(=O)N[C@H](C#N)CC(=O)O,viability (percent of control),[1],127% [at 3.51 µM]
same,"activity change, negative = cytotoxicity",[2],2.87% [at 5.11 µM]
same,"activity change, negative = inhibition",[3],0.927% [at 4.81 µM]
same,"activity change, negative = cytotoxic",[4],10.4% [at 4.81 µM]
CC(=O)NC(CS)C(=O)O (centres undefined),Potency,[1],inactive
same,Potency,[2],inactive
same,Potency,[3],inactive
same,Potency,[4],inactive
COc1cc(C(C)C)c(Oc2cnc(NC(CO)CO)nc2N)cc1I,Potency,[1],1.48 µM (active)
same,Potency,[2],inactive
same,Potency,[3],inactive
same,Potency,[4],inactive
CN(C)CC[C@H](c1ccc(Cl)cc1)c1ccccn1,Potency,[1],inactive
same,Potency,[2],inactive
same,Potency,[3],inactive
same,Potency,[4],inactive
same,Potency,[6],23.5 µM (active)
O=C(NCc1ccccc1)[C@H](Cc1ccccc1)NC(=O)[C@@H]1O[C@@H]1C(=O)NCCc1ccc(O)cc1,Potency,[1],1.18 µM (active)
same,Potency,[2],inactive
same,Potency,[3],inactive
same,Potency,[4],inactive
C=C1C(=O)O[C@H]2[C@@H]1CCC(C)=CCC[C@@]1(C)O[C@@H]21,Potency,[1],9.35 µM (active)
same,Potency,[2],23.5 µM (active)
same,Potency,[3],9.35 µM (active)
same,Potency,[4],23.4 µM (active)
same,Potency,[6],9.35 µM (active)
CCC[C@H]1C[C@H](C(=O)N[C@@H]([C@@H]2O[C@@H](SC)[C@@H](O)[C@@H](O)[C@@H]2O)[C@H](C)Cl)N(C)C1,Potency,[1],inactive
same,Potency,[2],inactive
same,Potency,[3],inactive
same,Potency,[4],inactive
C[C@@H](NCc1cc2ccccc2[nH]1)c1cccc2ccccc12,Potency,[1],inactive
same,Potency,[2],inactive
same,Potency,[3],inactive
same,Potency,[4],inactive
same,Potency,[6],inactive
O=C(NC1CC1)c1cccc(-c2ccc3c(NC(=O)C4CC4)n[nH]c3c2)c1,Potency,[1],1.32 µM (active)
same,Potency,[2],inactive
same,Potency,[3],inactive
same,Potency,[4],9.3 µM (active)
same,Potency,[6],1.18 µM (active)
Cc1cnc(Nc2ccc(CN3CCOCC3)cc2)nc1Nc1cccc(S(=O)(=O)NC(C)(C)C)c1,Potency,[1],3.32 µM (active)
same,Potency,[2],3.32 µM (active) and 1.84 µM (active)
same,Potency,[3],33.2 µM (active)
same,Potency,[4],9.3 µM (active)
same,Potency,[6],4.69 µM (active)
C[C@H](NC(=O)Cc1cc(F)cc(F)c1)C(=O)N[C@H](C(=O)OC(C)(C)C)c1ccccc1,Potency,[1],inactive
same,Potency,[2],18.7 µM (active)
same,Potency,[3],inactive
same,Potency,[4],inactive
COc1ccnc2[nH]cc(C(=O)C(=O)N3CCN(C(=O)c4ccccc4)C[C@@H]3C)c12,Potency,[1],4.18 µM (active)
same,Potency,[2],inactive
same,Potency,[3],inactive
same,Potency,[4],inactive
